# CBFb-RUNX1 inh: CBF-beta/RUNX1 interaction disruption; Q01196+Q13951; AlphaScreen CBFb-His/RUNX1-biotin binding, biochemical; Potency, µM (highest dose often 59.8 µM), hits mostly inhibitors; 230,000 tested, under 10 active
#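 Room-temperature protein-protein interaction test with 30 nM each of His-tagged CBF-beta and biotinylated RUNX1, 15 min with compound, then 90 min with nickel plus streptavidin beads. Signal read in AlphaScreen mode.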
# HPGD block: HPGD (human) dehydrogenase inhibition. 150,000 tested, 4.3% active. purified HPGD, NADH fluorescence kinetic, PGE2 substrate. Potency, µM, actives largely listed as inhibitors. P15428; active means well fitted inhibition curve with a large enough effect, not every such curve was filed as active; inconclusive means small, poorly fitted or top-dose-only effect, or another doubt; inactive means no such curve, though single readings can be large or run the other way
#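 20 nM HPGD preincubated 15 min at room temperature with compound in 50 mM Tris-HCl pH 8, 0.01% Tween 20. Started with 1 mM NAD+ and 30 uM prostaglandin E2; NADH fluorescence (360/450 nm) read 5 times over 30-s intervals, last minus first.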
# ALDH1A1 block: ALDH1A1 (human) enzyme inhibition; 220,000 tested, 7.3% active; Purified ALDH1A1, NADH fluorescence, propionaldehyde substrate; P00352; Potency, µM (highest dose often 75.3 µM), most hits filed as inhibitors; active means well fitted inhibition curve with a large enough effect, not every such curve was filed as active; inconclusive means small, poorly fitted or top-dose-only effect, or another doubt; inactive means no such curve, though single readings can be large or run the other way
# HTT cytoprotect: protects HTT-Q103 PC12 cells, measured by ATP | PC12 HTT-Q103 induced, cytoprotection, ATP luminescence, 40 h | Potency, µM (highest dose often 56.4 µM), most hits filed as activators | 230,000 tested, 0.14% active; further: nearly all actives have a fitted effect of over 45% in size
#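 Compounds added alongside 100 nM tebufenozide, which induces toxic Q103 huntingtin exon 1-GFP in stable PC12 cells; surviving cells quantified by luminescent ATP measurement. Medium: phenol red-free DMEM, 5% equine and 5% calf serum.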
# JMJD2E inh: inhibitors of human JMJD2E histone demethylase; B2RXH2; JMJD2E catalytic domain, FDH-coupled NADH fluorescence (FDH is formaldehyde dehydrogenase); Potency, µM (series often up to 57.1 µM), actives largely listed as inhibitors; 230,000 tested, 1.6% active; active means well fitted inhibition curve with a large enough effect, not every such curve was filed as active; inconclusive means small, poorly fitted or top-dose-only effect, or another doubt; inactive means no such curve, though single readings can be large or run the other way; further: nearly all actives have a fitted effect of over 50% in size
# Target sequence (B2RXH2 1-337 limits assumed): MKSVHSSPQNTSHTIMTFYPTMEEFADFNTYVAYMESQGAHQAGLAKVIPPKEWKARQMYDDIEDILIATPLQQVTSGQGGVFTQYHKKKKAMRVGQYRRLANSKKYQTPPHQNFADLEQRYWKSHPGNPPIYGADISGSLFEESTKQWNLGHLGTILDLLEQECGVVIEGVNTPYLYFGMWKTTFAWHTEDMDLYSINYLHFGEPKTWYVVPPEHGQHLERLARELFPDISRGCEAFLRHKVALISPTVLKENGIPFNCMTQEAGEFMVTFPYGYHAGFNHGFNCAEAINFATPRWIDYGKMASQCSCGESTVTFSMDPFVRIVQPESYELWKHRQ
# HttQ103 aggreg: mutant huntingtin aggregation inhibition | Potency, µM (series often up to 46.1 µM), usual class: inhibitors | PC12 HttQ103-GFP aggregates, Acumen cytometry, 40 h | 220,000 tested, 1.1% active | AID 1688; further: nearly all actives have a fitted effect of over 60% in size
#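 PC12/HTTQ103-GFP, ecdysone-inducible; teb 100 nM; cpd qHTS titration; GFP aggregates read on laser cytometer, Ex 488/Em 500-530 nm.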
# Numbers stand for hits; i = inactive; ? = inconclusive; nt = no result given; [ ] = dose if it differs, or a comment. Most compounds without a hit are left out; they make up all but 9.8% or so of the library. Unless noted, the call rests on the fitted dose curve; in most records, active means well fitted curve in the direction sought with a large enough effect; inconclusive means small, poorly fitted or top-dose-only effect, or another doubt; inactive means no such curve, though single readings can be large; an effect the other way counts as inactive or inconclusive.
SMILES,CBFb-RUNX1 inh,HPGD block,ALDH1A1 block,HTT cytoprotect,JMJD2E inh,HttQ103 aggreg
O=C(c1cc(F)c(F)cc1Cl)N1CCCCC1,i,5.6µM,i,i,i,i
Cc1nn(-c2ccccc2)c(Cl)c1/C=N/Nc1nncc(=O)[nH]1,i,nt,nt,i[10 µM],i,i[9.22 µM]
CCC(=O)c1ccc(N2CCCC2)c(F)c1,i,i,i,i[10 µM],i,i
O=C(CNC(=O)c1ccc(F)cc1)Nc1ccccc1C(F)(F)F,i,nt,nt,i[10 µM],i,i[9.22 µM]
Cc1cc(O)c(C=O)c2c1C(=O)Oc1c(C)c(O)c3c(c1O2)C(O)OC3=O (stereo not given),i,10µM,?,?,?,nt
Cn1nc2c3ccccc3n(Cc3ccc(F)cc3)c2nc1=S,i,nt,nt,i[10 µM],i,i[9.22 µM]
CC(C)(C)c1cnnn1-c1ccc(C=O)cc1,i,i,25µM,i[10 µM],i,i
O=C(CCNC(=O)c1ccccc1)Nc1ccc(F)c(Cl)c1,i,i,i,i[10 µM],i,i
CC(C)Oc1cccc(C(=O)C2CCCN(Cc3ccc4nonc4c3)C2)c1 (stereo not given),i,nt,?,i,i,i
CC(C)(C)c1ccc(O)c(O)c1,i,10µM,0.891µM,i,nt,nt
Cc1sc2ncnc(OCC(=O)Nc3ccc4c(c3)OCCO4)c2c1C,i,i,20µM,i,i,i
O=C(COC(=O)c1ccc(Br)o1)NCc1ccco1,nt,nt,nt,i[10 µM],nt,nt
Cc1nn(C)c(C)c1C1Nc2ccccc2C(=O)N1O (stereo not given),i,i,?,i[10 µM],?,i
O=C(CNCc1ccco1)Nc1ccc(N2CCCCCC2)cc1,i,nt,35µM,i,?,i
CCCCc1n[nH]c(=S)n1Cc1ccc(C)cc1,i,nt,?,i,i,i
CC12CCC(C(=O)N/N=C/c3ccc(O)cc3O)(OC1=O)C2(C)C (stereo not given),i,nt,nt,i[10 µM],25.1µM,i[9.22 µM]
CN(C)c1ccc(CN(C(=O)COc2ccc(Br)cc2)C2CCS(=O)(=O)C2)cc1 (stereo not given),i,i,28.2µM,i,i,i
O=C(CNC(=O)c1ccco1)Nc1ccc(F)cc1,i,nt,i,i[10 µM],i,i
COCCCNCCCOc1ccc(Cl)cc1C(C)(C)C,i,i,i,nt,i,7.9µM
COc1ccc(C(=O)NC(NC(=S)Nc2ccc(S(N)(=O)=O)cc2)C(Cl)(Cl)Cl)cc1 (stereo not given),i,i,i,i,i,i
CC(C)(COP(=O)(O)OP(=O)(O)OC[C@H]1O[C@@H](n2cnc3c(N)ncnc32)[C@H](O)[C@@H]1OP(=O)(O)O)C(O)C(=O)NCCC(=O)NCCS (stereo not given in full),nt,nt,nt,i,nt,i
Cn1c(SCc2cnc(-c3ccccc3)s2)nnc1C1COc2ccccc2O1 (stereo not given),i,25µM,13µM,i[10 µM],i,i
CC1(C)CC(=O)C2=C(C1)OC(N)=C(C#N)C2C1C=CCCC1 (stereo not given),i,i,4µM,i,i,i
CN(C)/C=C1\NC(=S)N(c2ccccc2)C1=O,i,nt,?,i[10 µM],i,i[9.22 µM]
O=C(CSCCO)Nc1ccc(C2CCCCC2)cc1,i,4.47µM,7.08µM,i,i,i
O=C(O)Cc1c[nH]c2ccc(O)cc12,i,22µM,?,i[1.9 µM],i,nt
O=C(O)C(=O)/C=C(\O)c1ccc(Br)cc1,nt,i,i[13.5 µM],i[10 µM],nt,nt
COc1ccc(C2SCCN2S(=O)(=O)c2ccc(NC(C)=O)cc2)cc1 (stereo not given),i,i,i,i,i,i
COC(=O)CCCCCCCCCCN1CCCCC1,i,i,i,i[1.9 µM],i,i
COc1cc(C(=S)N2CCOCC2)cc(OC)c1O,i,nt,nt,i[10 µM],i,i[9.22 µM]
